The values that follow come from PubChem BioAssay AID493036 (Sanford-Burnham Center for Chemical Genomics, 2011).

Out of some 330,000 compounds screened, about 560 (0.17%) were called active.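 Rule for the calls: active = activation at or above 40% of the spot to cytoplasm intensity ratio, with at least 20 cells analyzed; inconclusive = wells under 20 cells, flagged as cytotoxic or low count; inactive = the rest.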 For the sample, actives were picked, then their nearest neighbours and some compounds at random.

Test [1] can be described thus: agonists of human NTR1, primary screen, imaging, U2OS cells, beta-arrestin-GFP, high content (AID 493036).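 For activation: 0% = DMSO without peptide and 100% = 100 nM NTR1 peptide.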 The conditions noted are these: NTR1-U2OS beta-arrestin-GFP spot imaging, agonist mode; measured here: cell count, cytotoxicity flag; at 20 µM.
The target in test [2] is Neurotensin receptor type 1 (Homo sapiens) (UniProt P30989). Described as above. The conditions noted are these: NTR1-U2OS beta-arrestin-GFP spot imaging, agonist mode; at 20 µM; stronger effect = higher value.
Neurotensin receptor type 1 (Homo sapiens), sequence (P30989 whole entry, looked up): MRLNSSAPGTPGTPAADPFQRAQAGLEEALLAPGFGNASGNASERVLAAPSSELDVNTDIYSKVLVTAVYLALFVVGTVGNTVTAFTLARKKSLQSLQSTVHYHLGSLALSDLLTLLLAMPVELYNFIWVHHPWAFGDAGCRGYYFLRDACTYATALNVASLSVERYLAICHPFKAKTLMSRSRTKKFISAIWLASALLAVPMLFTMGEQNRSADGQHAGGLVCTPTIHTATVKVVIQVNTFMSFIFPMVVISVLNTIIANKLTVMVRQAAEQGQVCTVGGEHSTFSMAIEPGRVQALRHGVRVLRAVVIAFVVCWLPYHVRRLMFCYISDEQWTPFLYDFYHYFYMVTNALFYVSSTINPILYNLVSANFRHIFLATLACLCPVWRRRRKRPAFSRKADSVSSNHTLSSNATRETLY

`Cc1ccc2nc3c(cc(C(=O)NCCc4ccccc4)c(=N)n3CC3CCCO3)c(=O)n2c1` (stereo not given): the cell count in test [1] amounted to 47 cells. Further, the activation in test [2] was 0.1% (inactive).
The matching figures for `CC(C)Cn1c(CCC(=O)O)ccc1-c1cccs1`: 50 cells and -0.5% (inactive).
Molecule `O=C(Nc1cc(Cl)ccc1N1CCOCC1)c1ccc(N2CCCC2=O)cc1` yielded a cell count in test [1] of 53 cells. In addition, in test [2], the activation was -1.6% (inactive).
Molecule `CC(C)CC1(C(=O)NCc2ccccn2)C=CCN1C(=O)c1ccccc1` (stereo not given) registered a cell count in test [1] of 56 cells. Moreover, in test [2], the activation is -0.1% (inactive).
`COc1ccc(C2CC(=O)C=C(NCC3CCCO3)C2)cc1` (stereo not given) yielded a cell count in test [1] of 92 cells. In addition, the activation in test [2] was -3.9% (inactive).
The matching figures for `COc1ccc(N2CCN(S(=O)(=O)c3ccc4c(c3)N(C(C)=O)CCO4)CC2)cc1`: 59 cells and 1.4% (inactive).
As for `CCOC(=O)CSC1=C(C#N)C(c2ccco2)C(C(=O)OCc2ccccc2)=C(C)N1` (stereo not given), the cell count in test [1] was 51 cells. In addition, in test [2], the activation is 41.1% (active).
The matching figures for `COc1cccc(OCc2nnc3n2N=C(c2ccccc2)C(CC(=O)O)S3)c1` (stereo not given): 51 cells and 0.6% (inactive).
The matching figures for `O=C(Oc1ccccc1C(=S)N1CCCCC1)c1cc([N+](=O)[O-])cc([N+](=O)[O-])c1`: 41 cells and 0.8% (inactive).
`COc1ccc([C@H]2CC(=O)C=C(c3ccc(C)cc3)C2)cc1` had a cell count in test [1] of 62 cells. Moreover, the activation in test [2] is 3.1% (inactive).
Turning to `Cc1cc(S(=O)(=O)NCc2ccccn2)c(Cl)cc1Cl`, the cell count in test [1] worked out at 75 cells. Besides, in test [2], the activation was 0.3% (inactive).
Turning to `CC(OC(=O)CN1C(=O)COc2ccccc21)C(=O)NCc1ccc(F)cc1` (stereo not given), the cell count in test [1] worked out at 51 cells. Also, in test [2], the activation is 0.8% (inactive).
The molecule `O=C(CN1CCCSc2ccccc21)N1CCN(S(=O)(=O)c2ccccc2)CC1` displayed a cell count in test [1] of 62 cells. Also, the activation in test [2] is 0% (inactive).
The matching figures for `CC1CCN(S(=O)(=O)c2ccc3c(ccn3CC(=O)O)c2)CC1`: 71 cells and 0.7% (inactive).
As to `CCCC(=O)Nc1ncnc2c1ncn2[C@@H]1O[C@@H]2OP(=O)(O)OC[C@H]2[C@H]1OC(=O)CCC`, the cell count in test [1] is 60 cells. Also, the activation in test [2] is 1.1% (inactive).
The matching figures for `O=C1N(Cc2ccc3c(c2)OCO3)c2ccccc2C1(O)c1c[nH]c2ccccc12` (stereo not given): 56 cells and 5.6% (inactive).
In turn, `COC(c1ccccc1)c1nnc(CCC(=O)N2CCN(CCOc3ccccc3)CC2)o1` (stereo not given) came in with a cell count in test [1] of 37 cells. The activation in test [2] is 0.7% (inactive).
In turn, `Cc1ccc(N(C(=O)c2sc(C)nc2C)C(C(=O)NC(C)(C)C)c2ccncc2)cc1` (stereo not given) gave a cell count in test [1] of 32 cells. Also, the activation in test [2] is -0.4% (inactive).
The matching figures for `COc1ccc(OC)c(S(=O)(=O)n2c([N+](=O)[O-])cnc2C)c1`: 68 cells and 0.5% (inactive).
As for `O=C(Nc1ccc(F)c([N+](=O)[O-])c1)C1CCCO1` (stereo not given), the cell count in test [1] was found to be 58 cells. In test [2], the activation was -0.8% (inactive).
The matching figures for `COc1ccc(C(C[N+](=O)[O-])n2nc(C)cc2C)cc1` (stereo not given): 64 cells and 47.9% (active).
The matching figures for `CCCC(C(=O)NC1CCCC1)N(C(=O)Cn1nnc(-c2ccc(C)o2)n1)c1cccc(O)c1` (stereo not given): 48 cells and 0.6% (inactive).
The matching figures for `Cc1ccccc1C(=O)Nc1cccc(-c2nnc(SCC(=O)O)n2C)c1`: 57 cells and 1.7% (inactive).
In test [1], `Nc1c(C(=O)Nc2ccc3c(c2)OCCO3)nnn1Cc1ccccc1` showed a cell count of 53 cells. In addition, the activation in test [2] is 0.3% (inactive).
With `CCN(C(=O)CSc1ncnc2c1cnn2-c1ccccc1)C1CCS(=O)(=O)C1` (stereo not given), the cell count in test [1] was found to be 39 cells. Moreover, the activation in test [2] was -0.3% (inactive).
`O=C1CN(C(=O)c2ccccc2F)C(c2ccc(F)cc2)c2cc(F)ccc2N1` (stereo not given): the cell count in test [1] came out at 89 cells. For the same molecule, the activation in test [2] was 0% (inactive).
`O=C(Nc1ccncc1)c1ccc(Cl)c([N+](=O)[O-])c1` registered a cell count in test [1] of 85 cells. For the same molecule, the activation in test [2] was -0.2% (inactive).
The matching figures for `CCOC(=O)c1cnc2c(c(C)nn2CC)c1Cl`: 47 cells and 2.2% (inactive).
`O=C1C2N=NN(CC(=O)N3N=C(c4cccc5ccccc45)CC3c3ccccc3)C2C(=O)N1c1ccccc1` (stereo not given) returned a cell count in test [1] of 87 cells. The activation in test [2] is 2.9% (inactive).
The matching figures for `COc1ccc(C2=NN(c3ccccc3)C(c3cccs3)C2)cc1` (stereo not given): 44 cells and 1.2% (inactive).
The matching figures for `O=C(CCNS(=O)(=O)c1cccs1)N1CCN(c2ccc(F)cc2)CC1`: 42 cells and -0.5% (inactive).
`CCCCCCCC(=O)NC(Nc1ccccc1OC)C(Cl)(Cl)Cl` (stereo not given) gave a cell count in test [1] of 50 cells. In addition, in test [2], the activation is 2.7% (inactive).
Molecule `COc1ccccc1NC(=O)C1CCN(C(=O)c2ccc(C(C)(C)C)cc2)CC1` registered a cell count in test [1] of 46 cells. Besides, the activation in test [2] was -0.5% (inactive).
`O=C(/C=C/c1ccc(Cl)c([N+](=O)[O-])c1)c1cccnc1` had a cell count in test [1] of 51 cells. Further, the activation in test [2] was 50% (active).
The matching figures for `CCOC(=O)CN1CC23C=CC(O2)C(C(=O)Nc2ccc(F)cc2)C3C1=O` (stereo not given): 46 cells and -1.6% (inactive).
The matching figures for `O=C(CS(=O)(=O)c1ccc(C(F)(F)F)cn1)NNC(=O)c1ccccc1`: 55 cells and -1% (inactive).
Consider `O=C(Cn1ncc(N2CCCC2)c(Br)c1=O)c1ccc(Cl)cc1`, for which, in test [1], the cell count was 53 cells. Also, the activation in test [2] was 2.8% (inactive).
The matching figures for `COc1ccc(OC)c(NC(=O)c2cnn(-c3ccccc3Cl)c2NC(=O)c2ccco2)c1`: 62 cells and 4.9% (inactive).
In the case of `CCOc1ccc(N(CC(=O)Nc2ccccc2F)S(=O)(=O)c2c(C)[nH]c(=O)[nH]c2=O)cc1`, in test [1], the cell count is 61 cells. In addition, the activation in test [2] was -0.8% (inactive).
The matching figures for `CC1=C(C(=O)Nc2ccccc2)C(c2cccs2)C(C#N)=C(SCC#N)N1` (stereo not given): 63 cells and 0.8% (inactive).
